Hits are enriched below; roughly 2.4% of the tested compounds scored in any of these assays.
CHRM1 PAM: human CHRM1 positive allosteric modulation. P11229. CHO-K1 hM1, Fluo-8 calcium fluorescence, ACh EC20; 0% = ACh EC20, 100% = maximal ACh. activation, % at 3 µM. 360,000 tested, 0.088% active. AID 588819; in the data active = activation above about 19%, passing the limit was not always enough
Target sequence (P11229 whole entry, looked up): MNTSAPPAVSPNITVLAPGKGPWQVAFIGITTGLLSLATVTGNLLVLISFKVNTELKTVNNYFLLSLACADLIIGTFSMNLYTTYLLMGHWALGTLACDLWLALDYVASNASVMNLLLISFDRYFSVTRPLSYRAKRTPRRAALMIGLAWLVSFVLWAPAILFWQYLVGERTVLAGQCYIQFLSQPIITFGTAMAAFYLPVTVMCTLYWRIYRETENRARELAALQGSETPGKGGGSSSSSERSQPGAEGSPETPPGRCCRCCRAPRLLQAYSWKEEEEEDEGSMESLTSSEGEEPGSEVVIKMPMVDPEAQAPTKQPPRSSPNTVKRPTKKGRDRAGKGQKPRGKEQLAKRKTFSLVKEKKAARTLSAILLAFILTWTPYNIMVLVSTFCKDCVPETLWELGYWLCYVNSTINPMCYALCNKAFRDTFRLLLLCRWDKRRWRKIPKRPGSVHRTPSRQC
CHO-K1 Ca PAM: nonselective activator or artifact in parental CHO-K1 calcium assay; ATP EC20, Fluo-8 calcium fluorescence; 0% at ATP EC20, 100% at ATP max; activation, % at 3 µM; 360,000 tested, 0.02% active;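 active = activation above the run cutoff, the mean activation of all test compounds plus 3 SD, cut at about 40% in these data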;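 also: peak over basal fluorescence ratio in a 140 s read after ATP addition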
CHO-K1 Ca ag: nonselective activator or artifact in parental CHO-K1 cells; activation, % at 3 µM; 360,000 tested, 0.48% active; AID 602248; Fluo-8 calcium fluorescence; scaled to maximal ATP response, vehicle zero; in the data active = activation above about 15%;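 also: untransfected CHO-K1 host cells lacking M1 receptor as counterscreen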
CHO-K1 Ca antag: nonselective inhibitor or artifact in parental CHO-K1 cells | ATP-induced calcium, Fluo-8 fluorescence | inhibition, % at 3 µM | 360,000 tested, 0.6% active;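 active = inhibition above a per-plate cutoff, the plate's mean sample inhibition plus 3 SD, cut at about 24% in these data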;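 also: 0% = DMSO plus EC80 ATP and 100% = DMSO alone without ATP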
CHRM1 agonist: activates human CHRM1 receptor | P11229 | 360,000 tested, 0.33% active | CHO-K1 hM1, Fluo-8 calcium fluorescence, agonist mode; 0% DMSO, 100% acetylcholine EC100 | activation, % at 3 µM;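 active = activation above the run's mean compound activation plus 3 SD, cut at about 16% in these data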;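 also: peak over basal fluorescence ratio within a 140 s kinetic read after compound addition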
CHRM1 antagonist: human CHRM1 antagonism. CHO-K1 hM1, Fluo-8 calcium fluorescence, ACh EC80 antagonist. AID 588852. 360,000 tested, 1.3% active. inhibition, % at 3 µM;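 active = percent inhibition above its own plate's cutoff, namely the mean of that plate's compound wells plus 3 SD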;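 also: peak over basal fluorescence ratio during 140 s after agonist addition; 0% = ACh EC80 plus DMSO and 100% = DMSO alone without agonist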
Numbers without * were called inactive; . = not tested or not shown.

SMILES	CHRM1 PAM	CHO-K1 Ca PAM	CHO-K1 Ca ag	CHO-K1 Ca antag	CHRM1 agonist	CHRM1 antagonist
COc1ccc(/C=C\C(=O)O[C@@H]2C(O)C(O[C@@H]3OC(C)[C@H](O[C@@H]4OCC(O[C@H]5O[C@H](CO)[C@@H](O)C(O)C5O)C(O)C4O)C(O)C3O)[C@H](OC(=O)[C@]34CCC(C)(C)C[C@@H]3C3=CCC5[C@@]6(C)CC(O)C(O[C@@H]7OC(CO)C(O)[C@H](O)[C@H]7O)[C@@](C)(C(=O)O)C6CC[C@@]5(C)[C@]3(CO)CC4)O[C@H]2C)cc1 (stereo partly drawn)	-37	-20	90*	71*	95*	85*
CCOC(=O)Cn1c(-c2ccccc2)cc(SC)c(C#N)c1=O	-27	13	1	13	-8	52*
O=[N+]([O-])c1ccc(NC(=S)NCCc2ccc(F)cc2)cc1	-19	-7	12	38*	-1	33*
C=CCn1c(SCC(=O)Nc2cccc(S(=O)(=O)N(C)c3ccccc3)c2)nnc1C1CC1	-1	1	2	-6	-3	-4
CCn1c(SCC(=O)Nc2ccc3[nH]c(=O)[nH]c3c2)nc2ccccc21	-21	8	0	-21	-9	50*
CN(Cc1ccc(C#CCCO)cc1)CC1CCCN(CCc2ccc(Cl)cc2)C1 (stereo not drawn)	-27	20	3	-9	-7	40*
COc1ccc(C)cc1-n1nnnc1SCC(=O)NC1CC1	1	3	1	-7	-1	3
Fc1ccc(-c2ccc3c(c2)C2CC3CCN2)cc1 (stereo not drawn)	-30	6	5	-2	-4	39*
CC(C(O)C12CC3CC(CC(C3)C1)C2)N1CCCCC1 (stereo not drawn)	-28	6	0	-4	-10	59*
CCCCn1nnnc1C(c1cc2ccccc2o1)N1CCOCC1 (stereo not drawn)	.	8	1	-29	.	.
CC(=O)Nc1ccc(NC(=O)C(C)OC(=O)CC2CCCC2)cc1 (stereo not drawn)	15	-1	0	3	1	-11
CCN=C(NCC)SC1CC(=O)N(c2ccc(OCC)cc2)C1=O (stereo not drawn)	-20	-1	6	11	0	30*
CC(=NNc1nc2ccccc2o1)c1ncccn1	-1	-3	3	31*	-2	14
CC(C)(CO)Nc1nc(Cl)nc(NC2CCCCC2)n1	2	-12	0	5	-5	-5
CCOc1ccc(Br)cc1C1=NN(C(C)=O)C(c2ccc([N+](=O)[O-])s2)O1 (stereo not drawn)	7	12	1	-6	-3	-13
Cc1c(CCOC(=O)C2C3CC4CC(C3)CC2C4)sc[n+]1CC(=O)c1ccc(Br)cc1 (stereo not drawn)	-21	21	-1	-12	-5	39*
CN(C)C(CNC(=O)CCC(=O)c1ccc(Br)cc1)c1ccccc1 (stereo not drawn)	-28	-3	2	-14	-8	35*
CNc1nc2c(c(=O)[nH]c(=O)n2C)n1CCCc1ccccc1	10	3	1	-12	-3	-14
CCCCNC(=S)N(C)/N=C/c1ccc(OCC(=O)Nc2c(C)cc(C)cc2C)c(OC)c1	3	-4	-1	5	-1	-7
O=C(C1CC1)N1CCc2[nH]c3ccccc3c2C1	5	8	0	-7	0	-3
NC(=O)c1ccsc1NC(=O)COC(=O)Cc1ccsc1	-1	7	6	-2	5	-4
CS(=O)(=O)NCCOc1ccc(S(=O)(=O)NCCOc2ccccc2)cc1	-10	-19	0	32*	-6	5
COc1ccc(C(C(=O)OC(C)CN(C)C)c2ccccc2)cc1 (stereo not drawn)	-19	9	0	-16	-6	32*
Cc1cccnc1NC(=O)CNC(=O)C12CC3CC(CC(C3)C1)C2	0	-17	1	4	-1	-5
COc1ccc(C(CCNCc2ccc(OC(C)C)cc2)c2ccccc2OC)cc1 (stereo not drawn)	10	-4	18*	14	3	1
SMILES	CHRM1 PAM	CHO-K1 Ca PAM	CHO-K1 Ca ag	CHO-K1 Ca antag	CHRM1 agonist	CHRM1 antagonist
COc1ccc(/C=C/CN2CCC(Oc3ccc(C(=O)N4CCCCC4)cc3)CC2)cc1	-20	2	3	1	-5	44*
O=C(COC(=O)c1ccccc1)c1ccc(S(=O)(=O)N2CCCCC2)cc1	-6	-3	4	-2	-2	15
O=C(COC(=O)/C=C/c1cccc(F)c1)NC(=O)NC1CCCC1	2	-9	0	-3	2	-9
COC(=O)c1cc(NC(=O)CN2CCc3cc4c(cc3C2)OCCCO4)cc(C(=O)OC)c1	7	8	-1	2	-9	-16
CN(c1ccc(OCC(=O)OCC(=O)Nc2ccc(F)cc2)cc1)S(=O)(=O)c1ccc(Cl)cc1	-11	6	11	4	-3	13
Cc1ccc2c(c1)CCCN2CC(=O)Nc1cccc(S(=O)(=O)N2CCCC2)c1	-17	-16	1	-3	-8	32*
O=S(=O)(c1ccc(F)c(F)c1F)N1CCN(c2ncnc3sccc23)CC1	-16	-4	8	-6	3	26
Cc1ccc(CN2CCC(c3cc(-c4cccs4)n[nH]3)CC2)cc1	-37	14	2	0	-15	31*
CC(OC(=O)c1ccc(-c2ccc([N+](=O)[O-])cc2)o1)C(=O)NC(N)=O (stereo not drawn)	-1	11	0	-5	-2	4
O=C(CCc1ccccc1)Nc1ccnn1C1CCN(C/C=C/c2ccccc2)CC1	-2	10	2	-13	0	-6
CN(CC(=O)Nc1ccc(S(=O)(=O)N2CCCC2)cc1)CC(=O)Nc1cccc(F)c1	-1	6	18*	2	-7	7
CC(SC1=Nc2ccccc2C2CC=NN12)C(=O)NC1(C#N)CCCCC1 (stereo not drawn)	13	9	0	-10	-3	-14
O=C(Nc1nnc(-c2ccc3c(c2)CCCC3)o1)c1ccccc1	6	21	11	2	17*	-5
C[C@H]1CN([C@@H](C)CO)C(=O)c2cc(NC(=O)NC3CCCCC3)ccc2O[C@H]1CN(C)C(=O)Nc1ccc(C(F)(F)F)cc1	0	5	0	-15	-3	-8
Cc1c(OCC(=O)N(C)C)ccc2c3c(c(=O)oc12)CCCCC3	-13	-13	1	25*	-9	12
O=C(CN1CCCCC1)Nc1ccccc1NC(=O)CN1CCCCC1	8	-7	0	3	-5	-8
CCOC(=O)CC1C(=O)NCCN1C(=O)c1cccc(OC)c1 (stereo not drawn)	-14	-29	0	18	-2	28*
CCc1ccccc1NC(=O)CCS(=O)(=O)c1ccc(OC)cc1	19	10	3	-5	-4	-22
Clc1ccc(C2=C3CCCCn4c(-c5ccccc5)c[n+](c43)C2)cc1	-3	12	0	-7	-4	-5
Cc1ccc(CNC(=S)Nc2cc(C(=O)O)ccc2C)cc1	-5	-19	0	31*	-4	3
